Data taken from PubChem BioAssay (NCATS).
Results filed as inconclusive are left out. Entries that show only a call come without a potency. Calls of active or inactive are those of the source. The call rests on the fitted dose curve; in most records, active means well fitted inhibition curve with a large enough effect; inconclusive means small, poorly fitted or top-dose-only effect; inactive means no such curve, though single readings can be large or run the other way.

assay: Counterscreen qHTS for small molecule stabilizers of the endoplasmic reticulum resident proteome: GLuc-NoTag assay (AID 1508627); details: Gaussia luciferase NoTag secretion counterscreen, luminescence, thapsigargin 100 nM for final 4 h; series mostly up to 76.4 µM
From the text: Assay Provider: Brandon K. Harvey Ph.D.
National Institute on Drug Abuse, National Institutes of Health, Baltimore, MD
Endoplasmic reticulum (ER) dysregulation is associated with human pathologies including neurodegenerative, cardiovascular, muscular, and diabetic conditions. Maintenance of ER calcium is critical for functions of the ER and its depletion can lead to loss of ER resident proteins, in a process termed exodosis. Therapeutic compounds capable of attenuating the redistribution of ER proteins under pathological conditions may slow or stop disease progression. To identify such compounds, we performed a quantitative high-throughput screen (qHTS) using the SERCaMP assay, which monitors secretion of ER resident proteins triggered by calcium depletion.
SERCaMP was initially developed as a reporter of ER calcium homeostasis using a Gaussia luciferase with a modified signal peptide and carboxy-terminus (GLuc-SERCaMP), modifications that confer secretion of the reporter in response to ER calcium depletion (Henderson et al., 2014). The assay was used to screen 9,501 compounds, including a collection of drugs approved by the FDA (US), EMA (EU), NHI (Japan), and HC (Canada) regulatory agencies (Huang et al., 2011). Since the SERCaMP reporter reflects the exodosis phenomenon (Trychta et al., 2018a), compounds identified in the screen have the potential to prevent exodosis by different mechanisms such as stabilizing ER calcium or augmenting ERS retrieval.
1. Henderson, M.J., Wires, E.S., Trychta, K.A., Richie, C.T., and Harvey, B.K. (2014). SERCaMP: a carboxy-terminal protein modification that enables monitoring of ER calcium homeostasis. Mol Biol Cell 25, 2828-2839.
2. Huang, R., Southall, N., Wang, Y., Yasgar, A., Shinn, P., Jadhav, A., Nguyen, D.T., and Austin, C.P. (2011). The NCGC pharmaceutical collection: a comprehensive resource of clinically approved drugs enabling repurposing and chemical genomics. Sci Transl Med 3, 80ps16.
3. Trychta, K.A., Back, S., Henderson, M.J., and Harvey, B.K. (2018a). KDEL Receptors Are Differentially Regulated to Maintain the ER Proteome under Calcium Deficiency. Cell Rep 25, 1829-1840 e1826.
SEQUENCE No. (1, 2, 3, etc.); […] (e.g., Cells, Incubation, Reagent, etc.); VALUE and DESCRIPTION.
1; Reagent; 5 uL; 1000 SH-SY5Y cells per wells
3; Compound; 23 nL; Control inhibitor / compound library
5; Reagent; 100 nM; Thapsigargin
7; Reagent; 1 uL; 0.5x coelenterazine
8; Detection; Luminescence; ViewLux imaging system
NOTES (numbers refer to sequence above)
1; SH-SY5Y human neuroblastoma cells stably expressing the constitutively secreted GLuc (SH-SY5Y-GLuc-NoTag) cells were seeded in 1,536 well white tissue culture treated plates (Corning, Cat# 7464) in DMEM-high glucose-sodium pyruvate (ThermoFisher Scientific, Cat #10569) supplemented with 10% bovine growth serum (Hyclone), 10 U/ml penicillin (Gibco), 10 ug/ml streptomycin (Gibco), and 20 mM HEPES.
2; Assay plates were incubated for 5 hour at 37C in a humidified incubator containing 5% CO2.
4; Cells were then incubated for 19 hours at 37C, 5% CO2.
5; Thapsigargin was added at 100 nM to deplete ER calcium stores.
6; Cells were incubated for 4 hour (37 °C, 5% CO2)
7; Gaussia luciferase in the medium was measured by adding 1 ul of 0.5x coelenterazine (final concentration 0.07x) prepared in Gaussia Luciferase Glow Assay Buffer (Pierce), without addition of the Cell Lysis Buffer Reagent.
8; Luminescence was measured using a ViewLux CCD imaging system (Perkin Elmer) equipped with clear filters. […] The same controls were also used for the calculation of the Z' factor, a measure of assay quality control, as previously described (Zhang et al., 1999). For the initial validation of activity in the SERCaMP assays, hits from the primary screen were assayed again at 11-concentrations (1.3 nM - 76.6 uM). SH-SY5Y-GLuc-SERCaMP cells were assayed for ER Ca2+ depletion as outlined above.
1. Zhang, J.H., Chung, T.D., and Oldenburg, K.R. (1999). […]
Potency means the concentration at half of the fitted maximal effect.

SMILES | Potency
O=S(=O)(c1cccc2c(Cl)cccc12)N1CCCNCC1 | inactive
COc1ccc(CCN(C)CCc2ccc(OC)c(OC)c2)cc1OC | inactive
N#Cc1cc([N+](=O)[O-])c2sc(C(N)=O)[n+]([O-])c2c1 | inactive
CCCCCCCCCCCCCCC[C@H](O)[C@H](N)CO | inactive
C[C@]12C=CC(=O)C=C1CC[C@@H]1C2=CC[C@]2(C)[C@@H](C(=O)CN3CCN(c4cc(N5CCCC5)nc(N5CCCC5)n4)CC3)CC[C@@H]12 | inactive
N#C/C(=C\c1ccc(O)c(O)c1)C(=O)NCCCNC(=O)/C(C#N)=C/c1ccc(O)c(O)c1 | 20 µM (active)
CCCCCCCC/C=C\CCCCCCCC(=O)NCCc1ccc(O)c(O)c1 | inactive
NC(N)=NC(N)=Nc1ccccc1 | inactive
Cc1nc(N=Nc2ccc(S(=O)(=O)O)cc2S(=O)(=O)O)c(COP(=O)(O)O)c(C=O)c1O | inactive
O=C(O)CCC(=O)N1CCCC1C(=O)O (stereo not drawn) | inactive
CN1C2CCC1CC(OC(c1ccccc1)c1ccccc1)C2 (stereo not drawn) | inactive
NC(=Nc1ccccc1)NC(=O)c1nc(Cl)c(N)nc1N | inactive
Nc1ccc(-c2ccc3ccccc3n2)cc1 | inactive
